Source: PubChem BioAssay AID624304 (Sanford-Burnham Center for Chemical Genomics, 2012)
About 1,800 (0.5%) of roughly 360,000 compounds were called active. The list comes from a sample in which actives are over-represented; it also holds similar structures and randomly drawn compounds. Values without a mark were called inactive.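 How the source made its calls: active means interference check ratio from 0.5 to 1.5 plus GFP to RFP signal ratio inhibition reaching or exceeding a fixed threshold (cut at about 30% in these data, passing the limit was not always enough); inactive means the rest.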

test: suppressors of acrylamide-induced Pgst-4::GFP reporter in worms, primary screen, SKN-1 inhibitor project, whole organism, uHTS, GFP/RFP fluorescence ratio, strain VP596 (AID 624304); settings: C. elegans VP596 Pgst-4::GFP/RFP ratio, 24 h, at 21.8 µM, hits give high values

Compared with Cc1cc(C)c2nc(-c3cccnc3)cc(C(=O)Nc3ccc(S(=O)(=O)Nc4onc(C)c4C)cc3)c2c1, Cc1ccc(-n2ncc3c(=O)n(-c4ccc(C)c(C)c4)c(-c4ccco4)nc32)cc1 is higher in inhibition: 0.27% for the first, 18.1% for the second.

Going from O=C(c1ccc(Cl)cc1)n1cnc2ccccc21 to O=C(Nc1ccc(Cl)c(Cl)c1)N1CC=C(c2ccccc2)CC1, the inhibition rises from 11.4% to 13.1%.

Compared with C/C(N)=C(/C#N)C(=O)COC(=O)c1cc(-c2ccc(C)cc2)nc2ccccc12, CCCNC(=O)C1(C)CCN1C(=O)Cc1ccc(-c2ccccc2)cc1 (stereo unspecified) is lower in inhibition: -3.83% for the first, -5.8% for the second.

First: CC(C)Sc1nc(N)nc2c1ncn2C1OC(CO)C(O)C1O (stereo unspecified)
Second: CCn1c(SCC(=O)Nc2nc(C)cs2)nnc1C(C)NC(=O)c1ccccc1 (stereo unspecified)
The inhibition of the first is higher: 8.48% for the first, -5.72% for the second.

Going from Cn1c(SCC(=O)Nc2ccc(Br)cc2F)nnc1-c1ccco1 to Cc1cccc(OCC(=O)Nc2ccccc2F)c1, the inhibition rises from 6.52% to 11.3%.

Compared with O=C(NCc1ccccc1)C1CCN(C(=O)Cc2ccccc2)CC1, CC1(C(=O)NS(=O)(=O)c2ccccc2)CCN1C(=O)Cc1ccc(-c2ccccc2)cc1 (stereo unspecified) is higher in inhibition: 9.03% for the first, 14.5% for the second.

Going from CC(=O)NC1CC2CCCC(C1)N2CC(=O)Nc1ccccc1 (stereo unspecified) to O=C(COC(=O)/C=C/c1cccs1)NC1CCCCC1, the inhibition rises from -18.6% to 4.24%.

First: CCOC(=O)N1CCN(C(=O)c2ccc(CN(c3ccc(C)c(C)c3)S(C)(=O)=O)cc2)CC1
Second: COc1ccc(CC(NC(C)=O)C(=O)NC2CCN(C(=O)Nc3ccc(C#N)cc3)CC2)cc1OC (stereo unspecified)
The inhibition of the first is lower: 6.59% for the first, 11.3% for the second.

Going from OCc1nc(CO)n(Cc2ccccc2)n1 to Cc1c(C=O)c2ccccc2n1CC(=O)O, the inhibition rises from -5.44% to -4.35%.

First: COc1ccc(CC(NC(C)=O)C(=O)NC2CCN(C(=O)C3CC3)CC2)cc1OC (stereo unspecified)
Second: CCOC(=O)C1=C(CNC2CCCCC2)NC(=O)NC1c1cc(C)ccc1C (stereo unspecified)
The inhibition of the first is higher: 7.48% for the first, -5.96% for the second.

Going from OC(c1ccc(Cl)c(F)c1)c1ncc(-c2ccccc2Cl)[nH]1 (stereo unspecified) to Cc1ccc(C(NC(=O)C2CCN(CCOc3ccc(Cl)cc3Cl)CC2)c2ccccn2)cc1 (stereo unspecified), the inhibition falls from 20.6% to -6.91%.

Going from CCN1CCN(c2sc(S(C)(=O)=O)nc2S(=O)(=O)c2ccc(Cl)cc2)CC1 to CC1CN(S(=O)(=O)c2ccc(C(=O)NN3CCN(C)CC3)cc2)CC(C)O1 (stereo unspecified), the inhibition rises from -10.1% to -5.41%.

Going from NC(=O)C1(Nc2ccc(-c3ccccc3)cc2)CCCC1 to C#Cc1ccc(NC(=O)C2(C)CCN2C(=O)Cc2ccc(-c3ccccc3)cc2)cc1 (stereo unspecified), the inhibition falls from 13.2% to 8.15%.

Compared with N#CC1(Nc2ccc3c4c(cccc24)CC3)CCCCC1, c1ccc2c(c1)CCc1snnc1-2 is higher in inhibition: 8.67% for the first, 11% for the second.

First: COc1cccc(NC(=S)C(C#N)=C2N(C)c3ccccc3N2C)c1
Second: CC[n+]1c(C)n(-c2ccccc2)c2ccc(NC(C)=O)cc21
The inhibition of the first is higher: -3.75% for the first, -12.4% for the second.

Compared with COCCn1c(SCc2nc3cc(OC)c(OC)cc3c(=O)[nH]2)nnc1-c1ccncc1, COc1cc2[nH]c(=S)n(Cc3ccc(F)cc3)c(=O)c2cc1OC is lower in inhibition: 13.8% for the first, -0.963% for the second.

Going from C=CCNC(=S)N1CCN(CCN=Cc2c(C)[nH]n(-c3ccc([N+](=O)[O-])cc3)c2=O)CC1 to Cc1ccc(NC(=O)CSc2nn3c(=O)c(C)nnc3s2)cc1Cl, the inhibition rises from -5.99% to 20.9%.

First: O=S(=O)(c1cccs1)N1CCc2ccccc2C1
Second: O=S(=O)(c1ccc(Sc2nnc3ccccn23)nc1)N1CCOCC1
The inhibition of the first is lower: -31.6% for the first, 10.2% for the second.

Going from O=S1(=O)CSCS(=O)(=O)C1 to NC(=O)C1CCN(C2OC(=O)c3ccccc32)CC1 (stereo unspecified), the inhibition falls from 10.6% to -35.9%.

First: Cc1cc(OCc2cc(C(=O)NCc3cc(C(C)C)no3)no2)cc(C)c1Cl
Second: CCCCOC(=O)Nc1sc2nc(C)cc(C)c2c1-n1cccc1
The inhibition of the first is higher: 1.98% for the first, -12.8% for the second.

Going from O=C(NC(c1ccc(Cl)cc1)c1cnccn1)C1CCN(Cc2ccc(Cl)cc2)CC1 (stereo unspecified) to CCOc1cc2[nH]c(=S)n(CCN3CCCCC3C)c(=O)c2cc1OCC (stereo unspecified), the inhibition falls from -1.18% to -6.45%.

Going from CCCCS(=O)c1snnc1C (stereo unspecified) to COC(=O)Nc1sc2nc(C)cc(C)c2c1-n1cccc1, the inhibition rises from 0.19% to 6.78%.

Compared with O=C(NCCCN1CCOCC1)C1CCCN(S(=O)(=O)N2CCCCC2)C1 (stereo unspecified), O=C(C1CCCO1)N1CCN(C(=S)NC2CC2)CC1 (stereo unspecified) is lower in inhibition: 6.87% for the first, -7.31% for the second.

In the case of COc1ccc(-c2cc(C(=O)n3cnc4ccccc43)c3ccccc3n2)cc1, the inhibition is reported as 38.1% (active).
For Cn1c(-c2ccco2)nc2cc3ccccc3cc21, the inhibition was 41.7% (active).
In the case of O=C(CN1C2CCC1CC(NC(=O)C1CC1)C2)NCc1ccccc1 (stereo unspecified), the inhibition is reported as 35.8% (active).
In the case of COc1ccc(CC(NC(C)=O)C(=O)N2CCN(C(=O)Nc3cccc(Cl)c3)CC2)cc1OC (stereo unspecified), the inhibition is reported as 40.7% (active).
In the case of COc1cc(N2CCCC2)c(OC)cc1/C=C(/C#N)c1cccc(Br)c1, the inhibition is reported as 45.8% (active).
In the case of N#CC1(Nc2ccc(-c3ccc(Cl)cc3)cc2)CCCC1, the inhibition is reported as 69% (active).
For CC(=O)c1c(C)n([O-])c2ccccc2[n+]1=O, the inhibition was 36.9% (active).
In the case of CC(=O)Nc1cccc(OCC(=O)/C=C2\N(C)c3ccccc3C2(C)C)c1, the inhibition is reported as 45.5% (active).
For O=C1/C(=C/c2cccs2)CCc2ccccc21, the inhibition was 41.9% (active).
In the case of O=C1/C(=C/c2cccs2)CCC1C1CCCC1 (stereo unspecified), the inhibition is reported as 41.6% (active).
In the case of O=C(CC(O)(C(F)(F)F)C(F)(F)F)Nc1ccc(Cl)c(Cl)c1, the inhibition is reported as 50.1% (active).
With O=C(NC(c1ccc(-c2ccccc2)cc1)c1cnccn1)C1CCN(CCOc2ccc(Cl)cc2Cl)CC1 (stereo unspecified) the inhibition was 39.3% (active).
In the case of CC1(C(=O)NS(=O)(=O)c2cccs2)CCN1C(=O)Cc1ccc(-c2ccccc2)cc1 (stereo unspecified), the inhibition is reported as 35.1% (active).
With Cc1cc(C)c2c(-n3cccc3)c(NC(=O)OCc3ccccc3)sc2n1 the inhibition was 39.1% (active).
In the case of COc1cc2[nH]c(=S)n(CCN3CCCCC3C)c(=O)c2cc1OC (stereo unspecified), the inhibition is reported as 56.1% (active).
